Experimental data reported in PubChem BioAssay AID1851 (National Center for Advancing Translational Sciences (NCATS), 2009).
Where “and” joins values, the source holds several entries; their conditions need not be identical. Equal values may be shown once. In all, about 16,000 compounds went through this assay and about 5,700 (36%) were called active. About 24% were inconclusive and are not listed. Some of the results follow. Values without a mark were called inactive. Calls follow the shape of the dose curve; as a rule, active = well fitted curve in the direction sought with a large enough effect; inconclusive = small, poorly fitted or top-dose-only effect, or effect the other way; inactive = no such curve, though single readings can be large or run the other way.
% is scaled to controls: 0 for no effect and ±100 for the full control effect.

The molecules below were run against Cytochrome P450 1A2 (Homo sapiens) (UniProt P05177) (assay: Cytochrome panel assay with activity outcomes). Settings: recombinant CYP, pro-luciferin dealkylation, luminescence, p450-cyp1a2; series mostly up to 57.1 µM.
Chain of Cytochrome P450 1A2 (Homo sapiens) (P05177 whole entry, looked up): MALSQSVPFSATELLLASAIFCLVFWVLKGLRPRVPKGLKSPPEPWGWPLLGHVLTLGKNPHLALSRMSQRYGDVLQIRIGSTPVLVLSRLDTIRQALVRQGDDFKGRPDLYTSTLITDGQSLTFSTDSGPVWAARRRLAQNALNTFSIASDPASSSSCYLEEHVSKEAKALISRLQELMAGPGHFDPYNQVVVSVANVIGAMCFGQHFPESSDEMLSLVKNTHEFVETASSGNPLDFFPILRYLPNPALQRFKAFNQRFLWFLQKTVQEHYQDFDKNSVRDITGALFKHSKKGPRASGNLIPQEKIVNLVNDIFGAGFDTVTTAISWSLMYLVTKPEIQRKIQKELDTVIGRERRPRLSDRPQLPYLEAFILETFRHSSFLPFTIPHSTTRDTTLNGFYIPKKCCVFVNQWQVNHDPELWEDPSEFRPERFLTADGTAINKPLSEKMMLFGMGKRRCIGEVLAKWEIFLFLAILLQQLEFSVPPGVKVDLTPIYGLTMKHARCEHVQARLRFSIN
For `CCOC(=O)c1cc(NC(=O)c2ccc(C)cc2)c(=O)oc1-c1ccccc1`, the AC50 was “inactive”.
In the case of `CC(=O)O[C@]1(C(C)=O)CC[C@@H]2[C@@H]3C=C(Cl)C4=CC(=O)[C@H]5C[C@@H]5[C@]4(C)[C@H]3CC[C@]21C`, the AC50 is reported as “inactive”.
In the case of `CC(=O)OCc1nc2ccccc2s1`, the AC50 is reported as 2.82 µM (active).
In the case of `COc1ccc(-n2c(=O)c(-c3ccc(Cl)cc3)nc3cnc(N4CCOCC4)nc32)cc1`, the AC50 is reported as 15.8 µM (active).
With `CC1CCC(=NNC(=O)Cc2ccccc2)CC1` (stereo unspecified) the AC50 was “inactive”.
With `Cn1c(=O)c2c(ncn2CC(COCc2ccccc2Cl)OCc2ccccc2Cl)n(C)c1=O` (stereo unspecified) the AC50 was “inactive”.
For `Cc1ccc2c(c1)N(CC(=O)NC1CCCc3ccccc31)C(=O)CO2` (stereo unspecified), the AC50 was “inactive”.
In the case of `Cn1c(-c2sccc2OCc2ccccc2)n[nH]c1=S`, the AC50 is reported as 0.355 µM (active).
With `CO[C@@H]1COC(=O)[C@@H](CCSC)NC(=O)C/C=C\[C@@H](C)COC(=O)[C@H](C)NC(=O)C/C=C\[C@H]1C` the activity, negative = inhibition was -5.08% [at 11.4 µM].
In the case of `N#Cc1cccc(-c2cncnc2NCc2cccnc2)c1`, the AC50 is reported as 5.01 µM (active).
For `O=C(Cc1cccs1)N1CCC(c2nc3c(nnn3Cc3ccccc3Cl)c(=O)[nH]2)CC1`, the AC50 was 6.31 µM (active).
With `NCC[C@H](O)C(=O)N[C@H]1C[C@@H](N)[C@@H](O[C@H]2O[C@@H](CN)[C@@H](O)[C@@H](O)[C@@H]2O)[C@@H](O)[C@@H]1O[C@H]1O[C@@H](CO)[C@@H](O)[C@@H](N)[C@@H]1O` the activity, negative = inhibition was -4.21% [at 25.6 µM].
In the case of `O=C(Cc1ccccc1)NC1CCN(S(=O)(=O)c2ccc(C(=O)O)cc2)CC1`, the AC50 is reported as “inactive”.
For `Nc1ncnc2c1nc(Br)n2[C@@H]1O[C@H]2COP(=O)(O)O[C@@H]2[C@H]1O`, the AC50 was “inactive”.
For `CCCCCn1c(SCc2ccncc2)nc2cc(C(=O)NCc3ccco3)ccc2c1=O`, the AC50 was 4.47 µM (active).
For `O=C(c1cccc(F)c1)N1CCC[C@@]2(CCN(C(c3ccccc3)c3ccccc3)C2)C1`, the AC50 was “inactive”.
For `C[C@H](NCCc1ccc(O)cc1)[C@@H](O)c1ccc(O)cc1`, the AC50 was “inactive”.
With `C[C@@H](c1ccccc1)N1C(=O)[C@H]2[C@@H]3[C@H](O)[C@H](O)CC(=O)[C@H]3CC[C@H]2C1=O` the activity, negative = inhibition was 6.67% [at 11.4 µM] and -2.18% [at 11.4 µM].
`CO/N=C1/c2cc(OC)ccc2O[C@@H](c2cccc(OC)c2)[C@H]1O` showed an activity, negative = inhibition of -7.77% [at 11.4 µM].
For `CC(=O)OC[C@H]1O[C@@H](CCO/N=C2/[C@H]3O[C@@H]3[C@@H](O)[C@H]3[C@H]2CCn2c(=O)n(-c4ccccc4)c(=O)n23)C=C[C@@H]1OC(C)=O`, the activity, negative = inhibition was -3.93% [at 11.4 µM].
For `COc1ccc(-c2noc(C3CCCN(C(=O)c4ccccc4OC)C3)n2)cc1OC` (stereo unspecified), the AC50 was “inactive”.
`C#CCCCO/N=C1/C[C@@H](O)[C@@H](O)[C@@H]2[C@@H]3C(=O)N(CC)C(=O)[C@H]3CC[C@@H]12` was tested, and the activity, negative = inhibition was -3.56% [at 11.4 µM].
In the case of `Cn1cnc2c(NC3CCCC3)ncnc21`, the AC50 is reported as 12.6 µM (active).
For `CC(C)[C@H](NC(=O)OC(C)(C)C)[C@@H](O)CC(=O)OC(C)(C)C`, the activity, negative = inhibition was -7.19% [at 11.4 µM].
For `CN(C)CCC[C@@]1(c2ccc(F)cc2)OCc2cc(C#N)ccc21`, the AC50 was “inactive”.
For `COC(=O)COc1ccc2c(-c3cccc([N+](=O)[O-])c3)cc(=O)oc2c1`, the AC50 was 2 µM (active).
With `Cc1cccc(NC(=S)Nc2ccc(Br)cc2)c1` the AC50 was 3.55 µM (active).
In the case of `Cn1c(=O)c2c(ncn2C[C@@H](O)CO)n(C)c1=O`, the AC50 is reported as “inactive”.
In the case of `O=S(=O)(c1cnccc1N1CCN(CCO)CC1)N1CCCC1`, the activity, negative = inhibition is reported as -8.25% [at 2.29 µM].
`CN(CCc1ccccn1)c1ccc2c(c1)Cc1ccccc1-2` was tested, and the AC50 was 0.631 µM (active).
`Cc1ccc(NS(=O)(=O)c2cc(C(=O)NCc3ccccn3)ccc2Cl)cc1` was tested, and the AC50 was 5.01 µM (active).
In the case of `CCOC(=O)CSc1cc(=O)n(C)c2cc(Cl)ccc12`, the AC50 is reported as 1.26 µM (active).
Molecule `O=C(O)[C@@H]1[C@@H]2C[C@H]([C@@H](Br)[C@H]2N2C(=O)CCC2=O)[C@@H]1C(=O)O` has an activity, negative = inhibition of -15.8% [at 2.29 µM].
With `CN1CC[C@@]2(CCCN(C(=O)c3cc(C(F)(F)F)cc(C(F)(F)F)c3)C2)C1` the AC50 was “inactive”.
In the case of `O=C1CCCN1c1ccc(S(=O)(=O)Oc2cccc(Cl)c2)cc1[N+](=O)[O-]`, the AC50 is reported as 15.8 µM (active).
For `COC(=O)[C@H]1C[C@@H]1[C@H](NC(=O)OCc1ccccc1)c1ccccc1`, the AC50 was 0.126 µM (active).
With `Cn1c(=O)c2[nH]c(CCS)nc2n(C)c1=O` the activity, negative = inhibition was -15.3% [at 11.4 µM].
In the case of `Cn1c(=S)c2[nH]c(SCCN3CCCC3)nc2n(C)c1=O`, the activity, negative = inhibition is reported as -29.7% [at 2.29 µM].
For `CCOC(=O)c1c(-c2ccccc2)nc2ccc(Cl)cn12`, the AC50 was 2.51 µM (active).
Work on `C/C(CCN1CCCCc2nc(C)c(C)cc21)=N\OC[C@@H](O)[C@@H]1O[C@@H]2OC(C)(C)O[C@@H]2[C@H]1O` yielded an activity, negative = inhibition of -3.55% [at 11.4 µM].
`C/C(CCC(=O)OC[C@@H]1O[C@H](C#Cc2ccccc2)C=C[C@@H]1Oc1ccc(C)cc1)=N/O[C@@H](C)CN1CCCCc2nc(C)c(C)cc21` was tested, and the activity, negative = inhibition was -3.03% [at 11.4 µM].
For `CN(Cc1ccco1)c1cc(-c2ccoc2)ncn1`, the AC50 was “inactive”.
Molecule `CCOC(=O)[C@]1(CC(=O)O)CCCC1=O` has an activity, negative = inhibition of -12.7% [at 11.4 µM].
`O=C(O)Cc1cccnc1` showed an activity, negative = inhibition of -13.8% [at 11.4 µM].
In the case of `CC(=O)c1cc2c(cc1NC(=O)c1c(-c3ccccc3)noc1C)OCO2`, the AC50 is reported as 2.24 µM (active).
In the case of `C(=N\N(c1ccccc1)c1ccccc1)/c1ccc2c(c1)OCO2`, the AC50 is reported as 2 µM (active).
With `COc1cccc(C(=O)N2N=C(c3cccc(OC)c3)CC2(O)C(F)(F)F)c1` (stereo unspecified) the AC50 was 14.1 µM (active).
In the case of `CCOC(=O)c1ccc(NC(=O)Nc2ccc3c4c(cccc24)C(=O)N3CC)cc1`, the AC50 is reported as 1.58 µM (active).
With `CN(C)c1ncc2nc(-c3cccs3)c(=O)n(-c3ccccc3)c2n1` the AC50 was 31.6 µM (active).
With `CN(C)c1ncc2nc(-c3cc(F)cc(F)c3)c(=O)n(Cc3ccc(F)cc3)c2n1` the AC50 was “inactive”.
For `CCCCCc1nnc(NC(=O)C(=O)OCC)s1`, the AC50 was “inactive”.
For `CCN(CC)CCOc1ccc(/C(=C(\Cl)c2ccccc2)c2ccccc2)cc1`, the AC50 was 12.6 µM (active).
In the case of `O=c1[nH]c(=O)n(Cc2ccco2)c2c1C(C(F)(F)F)(C(F)(F)F)N=C(CCC1CCCCC1)N2`, the AC50 is reported as “inactive”.
With `O=S(=O)(Nc1ccc(Cc2ccncc2)cc1)c1ccc(Br)cc1` the AC50 was 0.0447 µM (active).
In the case of `Fc1cc2nc(-c3ccncc3)[nH]c2cc1F`, the AC50 is reported as 2 µM (active).
`COC(=O)CCSc1cc([N+](=O)[O-])cc2c1c(C1OCCS1)nn2-c1ccccc1` (stereo unspecified) was tested, and the AC50 was 28.2 µM (active).
`C=C(CC1([C@@H](NP(=O)(c2ccccc2)c2ccccc2)[C@H]2C[C@@H]2CCCC)CC1)c1ccccc1` was tested, and the AC50 was “inactive”.
`C/C(=C\c1ccc(Cl)cc1)C(C)(C)C(=O)O` showed an activity, negative = inhibition of -17.1% [at 11.4 µM].
With `CCN1CCN(CCCNC(=O)C(NC(=O)C2CCC(C)CC2)C(C)C)CC1` (stereo unspecified) the AC50 was “inactive”.
For `Cc1nc2c(O)cccc2c(=O)[nH]1`, the AC50 was 15.8 µM (active).
In the case of `COc1ccc2[nH]cc(CCNc3cc(-c4ccoc4)ncn3)c2c1`, the AC50 is reported as 0.631 µM (active).
In the case of `CC(=O)NCCNc1ncnc2ccc(-c3cccc(NS(C)(=O)=O)c3)cc12`, the AC50 is reported as 15.8 µM (active).
With `COC(=O)[C@@]1(Cc2ccc(F)cc2)[C@H]2c3cc(C(=O)N4CCCC4)n(CCc4c[nH]c5ccccc45)c3C[C@H]2CN1C(=O)c1ccccc1` the AC50 was “inactive”.
`Cc1cccc(-c2c3c(=O)n(C)c(=O)n(C)c3cn2C2CCCCC2)c1` was tested, and the AC50 was “inactive”.
With `CCSC1=C(C#N)C2(CCCCC2)C(C#N)=C(N)N1` the AC50 was 12.6 µM (active).
`CC(CCc1ccccc1)NC(=O)/C=C/c1ccccc1` (stereo unspecified) was tested, and the AC50 was 12.6 µM (active).
With `O=c1c(-c2ccccc2)nc2cncnc2n1-c1ccccc1` the AC50 was 5.01 µM (active).
`c1ccc2c(c1)ncn2-c1ncnc2sc3c(c12)CCCC3` was tested, and the AC50 was 5.62 µM (active).
With `O=C(/C=C/c1ccc2c(c1)OCO2)NCCSCc1cccc(Cl)c1` the AC50 was 4.47 µM (active).
With `COc1ccc(NC(=O)COC(=O)c2c3c(nc4ccccc24)CCCC3)cc1` the AC50 was 7.08 µM (active).
In the case of `CN(C)S(=O)(=O)c1ccc(Nc2ccc(O)c3c2C(=O)c2c([N+](=O)[O-])ccc(O)c2C3=O)cc1`, the AC50 is reported as 0.126 µM (active).
Work on `CC(C)(CO[C@H]1C[C@H]2CC[C@@]1(C)C2(C)C)[N+](=O)[O-]` yielded an activity, negative = inhibition of -17.1% [at 11.4 µM].
In the case of `O=C(Nc1cccc(F)c1)N1CC[C@@]2(CCCNC2)C1`, the AC50 is reported as “inactive”.
With `C/C(CCN1CCc2nc(-c3ccccc3)c(-c3ccccc3)cc2C1)=N\O[C@@H](C)CN1CCCCc2nc(C)c(C)cc21` the activity, negative = inhibition was -10.7% [at 11.4 µM].
`COc1ccc(/C=N/N(C(C)=O)c2nc(-c3ccc(C)cc3)cs2)cc1` was tested, and the AC50 was 1.58 µM (active).
`COc1ccc(CNC(=O)Cc2csc(Nc3nc(=S)[nH]c4ccccc34)n2)cc1` was tested, and the AC50 was 4.47 µM (active).
`COC(=O)Cn1c(=O)c2c(nc(Br)n2Cc2ccccc2Cl)n(C)c1=O` was tested, and the AC50 was “inactive”.
In the case of `CCOC(=O)NNc1nncc2ccccc12`, the AC50 is reported as 5.01 µM (active).
For `CN(C)c1nc(-c2ccoc2)nc2ccccc12`, the AC50 was 0.501 µM (active).
With `COCC(C)NCc1cccc([N+](=O)[O-])c1` (stereo unspecified) the AC50 was “inactive”.
`Clc1ccc2c(NC3CCC(N4CCCCC4)CC3)ccnc2c1` (stereo unspecified) gave an activity, negative = inhibition of -15.7% [at 2.29 µM].
`CCOC(=O)O[C@]1(C(=O)COC(=O)CC)CC[C@@H]2[C@@H]3CCC4=CC(=O)C=C[C@@]4(C)[C@H]3[C@H](O)C[C@]21C` was tested, and the AC50 was “inactive”.
For `CCOC(=O)C1(S(=O)(=O)c2ccccc2)CCN(Cc2ccccc2)CC1`, the AC50 was “inactive”.
For `CCCN(CCC)C(=O)[C@@H](CCC(=O)O)NC(=O)c1ccccc1`, the AC50 was “inactive”.
For `Cc1nc2sccc2c(=O)n1-c1cccc(Cl)c1`, the AC50 was 11.2 µM (active).
`C[n+]1cccc(CNC(=O)/C=N/O)c1` was tested, and the AC50 was “inactive”.
For `Br/C(=N\Nc1nn[nH]n1)c1ccncc1`, the activity, negative = inhibition was -5.24% [at 11.4 µM].
With `COc1ccc(/C(C)=N/NC(=O)c2ccc(CSc3cccc4cccnc34)cc2)cc1OC` the AC50 was 11.2 µM (active).
Work on `Nc1nc2c(c(=O)[nH]1)CN(c1ccc(S(N)(=O)=O)cc1)CN2` yielded an activity, negative = inhibition of 8.8% [at 2.29 µM].
In the case of `CC(=O)Nc1ccc2c(c1)OCCO2`, the AC50 is reported as 10 µM (active).
In the case of `C/C(=C\C1CCCCC1)C(NC(=O)c1ccc(C(F)(F)F)cc1)c1ccc(-c2ccccc2)cc1` (stereo unspecified), the AC50 is reported as “inactive”.
